The panel holds about 83,000 compounds, 20% with a hit somewhere; the sample as a whole holds those more often.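 Values shown are percent growth following 48 h exposure of cells in 96-well plates to a single concentration of compound; below 10 was considered active.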 A number with no mark means an inactive call. Active and inactive are the calls of the source.
What was measured:
Experiment in all cases: NCI-60 one-dose screen, 48 h (100 = growth as untreated, 0 = no growth, -100 = all killed)
Details in all cases: 10 µM unless noted
SK-MEL-2 melanoma = test system: SK-MEL-2 melanoma
SN12C renal = test system: SN12C renal
UO-31 renal = test system: UO-31 renal
TK-10 renal = test system: TK-10 renal
ACHN renal = test system: ACHN renal
CAKI-1 renal = test system: CAKI-1 renal
A498 renal = test system: A498 renal
MOLT-4 leukemia = test system: MOLT-4 leukemia
CCRF-CEM leukemia = test system: CCRF-CEM leukemia

SMILES	growth (SK-MEL-2 melanoma)	growth (SN12C renal)	growth (UO-31 renal)	growth (TK-10 renal)	growth (ACHN renal)	growth (CAKI-1 renal)	growth (A498 renal)	growth (MOLT-4 leukemia)	growth (CCRF-CEM leukemia)
O=C1c2ccccc2-c2nnc(-c3ccc(Br)cc3)cc21	-0.262% (active)	27.9%	46.9%	119%	34.8%	60.3%	97%	4.61% (active)	–
CCCCCn1c(=N)n(CC(O)COc2cccc(C)c2)c2ccccc21 (configuration not stated)	-34.1% (active)	12%	0.645% (active)	21.4%	10.7%	7.06% (active)	-3.77% (active)	1.95% (active)	–
COc1ccc(OC)c2ncccc12	87.5%	101%	64.4%	108%	94.7%	95.7%	101%	93.1%	92.4%
COc1cc(C(=O)/C=C/c2c(-c3cccs3)nc3sccn23)cc(OC)c1OC	-3.21% (active)	4.03% (active)	10.2%	3.46% (active)	12.4%	-29% (active)	-26.3% (active)	-1.21% (active)	10.8%
COc1ccc(-c2nc3sc(C)nn3c2-c2nc3cc(C)c(C)cc3[nH]2)cc1	104%	87.5%	85.9%	118%	89.7%	89.8%	102%	78.1%	85.9%
Cc1nc2cc(Nc3nc(N4CCOCC4)nc(N4CCN(C)CC4)n3)ccc2n1Cc1ccccc1	106%	101%	81.7%	106%	96.6%	93.3%	92.4%	91.8%	96.2%
FC(F)(F)c1ccc2c(c1)n1cnnc1c1nncn21	112%	106%	87.6%	100%	112%	97%	94.7%	96.4%	–
COC(=O)[C@@H]1CCCN1C(=O)[C@@H]1CCCN1C(=O)[C@@H](Cc1c[nH]c2ccccc12)NC(=S)Nc1cc(C(F)(F)F)cc(C(F)(F)F)c1	39.9%	65.7%	41.4%	83.5%	61.9%	56.9%	99.6%	22.3%	–
CS(=O)(=O)Nc1cccc(C(=O)NCc2ccc(N3CCOCC3)cc2)c1	96.7%	107%	93%	93.3%	115%	101%	94%	93.2%	99.8%
O=C(CCc1nnc2sc(/C=C\c3ccccc3)nn12)c1nc2ccccc2[nH]1	98.1%	91.9%	70.4%	113%	99.5%	93.4%	65.2%	62.8%	–
CCCC1=NNC(=O)C1	106%	101%	82.8%	97.2%	103%	94.8%	109%	97.2%	–
COc1ccc(-c2c3c(N)c4c(nc3nc3c2c(C)nn3-c2ccccc2)CCCCC4)cc1	83.3%	93%	61.6%	74.8%	77.9%	84.2%	87.9%	49.5%	48%
COc1ccc(C(=O)C2=CC(=O)C(=O)C2)cc1OC	101%	109%	91.5%	98.7%	103%	97.4%	94.3%	101%	95.3%
COc1ccc(CSc2nc3cc(OC)c(OC)cc3c(=O)n2-c2ccc(Cl)cc2)cc1	110%	98.6%	71.2%	116%	97.1%	91.2%	88.7%	101%	88.6%
COc1cc(C2=NN(c3ccc(S(N)(=O)=O)cc3)C(c3ccc(Cl)cc3)C2)cc(OC)c1OC (configuration not stated)	66.9%	51%	23.2%	45.9%	46.5%	53.3%	35.4%	16.6%	–
O=C(NCc1ccco1)C1CCN(S(=O)(=O)c2ccc(Cl)cc2)CC1	82.6%	78.3%	57.5%	104%	83.5%	70.4%	59%	47.2%	–

SMILES	growth (SK-MEL-2 melanoma)	growth (SN12C renal)	growth (UO-31 renal)	growth (TK-10 renal)	growth (ACHN renal)	growth (CAKI-1 renal)	growth (A498 renal)	growth (MOLT-4 leukemia)	growth (CCRF-CEM leukemia)
CCCOC(=O)c1ccc2c(c1)[N+](=O)C(C(=O)c1ccccc1)=C(C(F)(F)F)[N+]2=O	-87.6% (active)	-92.3% (active)	-89% (active)	-99.1% (active)	-91.8% (active)	-92.5% (active)	-90.9% (active)	-63.3% (active)	-64.4% (active)
Cc1nc2cc(Nc3nc(Nc4ccc(F)cc4)nc(N4CCN(C)CC4)n3)ccc2n1Cc1ccccc1	-20.5% (active)	34.9%	-29% (active)	-12.1% (active)	9.69% (active)	18.6%	29.2%	1.11% (active)	–
Fc1ccccc1Nc1ccc2nnc(-c3ccncc3)n2n1	92.8%	103%	88%	114%	99.6%	102%	95.6%	98.8%	–
COc1nc2c(cc1S(=O)(=O)c1ccccc1)CCc1c-2cnn1-c1ccccc1	83.4%	77.9%	-65.3% (active)	67.9%	71.1%	58.2%	54.6%	54.5%	–
Clc1ccccc1Nc1ccc2nnc(-c3ccncc3)n2n1	100%	87%	89.5%	76.8%	96.6%	86.1%	72.8%	89.6%	79.1%
O=C(N/N=C/c1ccc(F)cc1)c1[nH]c2ccc(I)cc2c1-c1ccccc1	71.9%	32.6%	46%	65.2%	36%	5.08% (active)	39.1%	72.5%	–
COc1cccc(Nc2nc(NCCO)c3ccccc3n2)c1	103%	81.6%	74.4%	106%	79.7%	70.6%	43.8%	48.1%	22.4%
Cc1ccc(NS(=O)(=O)c2ccc(-c3cnc(C4CC4)o3)cc2)cc1	23.9%	42.2%	55.3%	64.9%	46.6%	38.8%	–	32%	–
O=C(N/N=C/c1ccc2c(c1)OCO2)c1cnn2c1NC(c1ccccc1)C2 (configuration not stated)	50.1%	73.7%	67.5%	70.3%	46%	21.1%	–	75.2%	–
CCN(CC)c1ccc2c(c1)OS(=O)(=O)N=C2	113%	100%	82.6%	101%	102%	94.7%	–	110%	106%
COC(=O)c1c2c(c(C)[n+]([O-])c1C)C(=O)C=C(NCc1cccc(Cl)c1)C2=O	-32.8% (active)	-90.7% (active)	-18.5% (active)	14.5%	-44.8% (active)	-14.3% (active)	–	-34.8% (active)	-11.2% (active)
CC(=O)OC[C@]1(C)C=C2C(=O)[C@](C)(O)C3(CC3)C(C)=C2[C@H]1OC(C)=O	103%	83.6%	41.5%	99.1%	51.3%	84.2%	–	109%	95.1%
FC(F)(F)c1cc(CNc2nc(Cl)ncc2Br)cc(C(F)(F)F)c1	83.6%	89.3%	67.1%	94%	94.5%	–	80.2%	82.4%	81.4%
C[C@]1(CO)C[C@@H](O)C[C@]2(C)[C@@H]1CC[C@@]13C[C@@H]4[C@@H](C[C@H]12)[C@]4(C)C3	102%	99.1%	83.9%	103%	97.7%	89.5%	–	108%	116%
CCC(C)Oc1cc(/C=N/NC(=O)c2cnn3c2NC(c2ccccc2)C3)ccc1OC (configuration not stated)	35.6%	47%	53.8%	70.7%	40.7%	35.9%	–	24.9%	23.1%

— PubChem BioAssay (NCI)
